Bioassay records as filed in PubChem BioAssay.
D3 antag = blocks the human D3 dopamine receptor; max response, negative = inhibition, %; D3R cells, DiscoveRx beta-arrestin luminescence, antagonist mode; hits give low values; hit rate 2.5% among 360,000; in the data active = max response below about -50%; inconclusive = no clear call, values can overlap the other calls
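Cells expressing the human receptor were seeded at 1500 cells/well, incubated overnight at 37 degrees C in 5% CO2, then exposed to library compounds with dopamine controls for 90 minutes at 37 degrees C before luminescent detection.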
DT40 TDP1 no CPT = qHTS for Inhibitors of human tyrosyl-DNA phosphodiesterase 1 (TDP1): qHTS in cells in absence of CPT; DT40 Tdp1-/- hTDP1 cells, no CPT, ATP luminescence, 48 h; Potency, µM (highest dose often 46.2 µM), usual class: inhibitors; hit rate 15% among 420,000; AID 686978, 2013; also: nearly all actives have a fitted effect of over 55% in size
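Cells were dispensed at 400 per well, compounds added by pin tool, plates incubated ≥48 hr at 37 °C, then CellTiter-Glo added for 30 min at room temperature before luminescence reading. Line: DT40 Tdp1-/- complemented with hTDP1; camptothecin omitted.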
IL1B secr inh = blocks inflammasome-driven IL-1 beta release; hit rate 4.7% among 360,000; activity change, % at 57.5 µM; THP-1 LPS/ATP IL-1B secretion, AlphaLISA, 16 h; hits give low values; in the data active = activity change below about -50%; inconclusive = mostly about -30% to -49%
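Secreted IL-1B measured by AlphaLISA bead assay after 16 h compound exposure of THP-1 cells; compounds (final up to 57.5 uM) added 1 h before LPS (250 ng/mL) and ATP (1.25 mM) stimulation; lower signal means less secretion.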
ClpP mod = qHTS Assay for Activators of ClpP. ATP-dependent Clp protease proteolytic subunit (Bacillus subtilis (strain 168)), P80244. purified B. subtilis ClpP, FRET peptide cleavage, 20 min. Potency, µM (highest dose often 57.5 µM). hit rate 1.9% among 340,000. AID 651965, 2013; active = well fitted falling curve with a large enough effect; inconclusive = small, poorly fitted or top-dose-only effect; inactive = no such curve, though single readings can be large or run the other way; also: the source files actives as falling curves though it sought activators and does not explain the sign; nearly all actives have a fitted effect of over 65% in size
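Purified B. subtilis ClpP, 10 microg/mL final in Tris/HCl pH8 with KCl, BSA, glycerol and Tween-20, cleaved an Abz/nitrotyrosine-quenched decapeptide. Fluorescence (ex 320, em 430) was read at 0 and 20 min at room temperature. Delta was normalized to 5.8 microM ADEP and DMSO/no-enzyme controls.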
DT40 TDP1 CPT = growth inhibition of DT40 Tdp1-/-;hTDP1 cells with camptothecin (screen for TDP1 inhibitors). hit rate 12% among 420,000. Potency, µM (doses to about 46.2 µM), hits mostly inhibitors. AID 686979. chicken DT40 Tdp1-/-;hTDP1 cells + 20 nM CPT, ATP luminescence, 48 h; also: nearly all actives have a fitted effect of over 55% in size
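Chicken DT40 Tdp1-/- cells complemented with human TDP1, 400 cells/well, exposed to compounds plus 20 nM camptothecin for at least 48 h at 37 C; viability read as ATP content by CellTiter-Glo luminescence.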
DRD3 agonist = agonists of human D3 dopamine receptor; P35462; D3R DiscoveRx beta-arrestin cells, luminescence, 90 min; max activation, %; hit rate 0.58% among 410,000; AID 652048; in the data active = max activation above about 30%
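Cells at 1500/well, incubated overnight, then treated with pinned compounds (dopamine as control) for 90 min at 37 degrees C. DiscoveRx reagent added for 30 - 60 minutes at room temperature; luminescence read.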
Numbers stand for hits; i = inactive; ? = inconclusive; nt = no result shown. Compounds with a hit are over-represented: about 21% of the library has one in this group of screens. Unless noted, calls follow the shape of the dose curve; as a rule, active = well fitted inhibition curve with a large enough effect; inconclusive = small, poorly fitted or top-dose-only effect; inactive = flat fitted curve, though single readings scatter.

SMILES	D3 antag	DT40 TDP1 no CPT	IL1B secr inh	ClpP mod	DT40 TDP1 CPT	DRD3 agonist
COc1ccc(NS(=O)(=O)c2ccc3oc(Nc4ccc5c(c4)OCCO5)nc3c2)cc1	-56.3	14.6µM	i	?	?	i
CC(C)(C)NC(=O)CSc1nc2ccc(NC(=O)CSc3nnc(N)s3)cc2s1	i	9.2µM	i	i	21µM	i
CCCSc1ccc([C@@H]2[C@H]3C(=O)N(CC)C(=O)[C@H]3[C@]3(C(=O)OC)CCCN23)cc1	i	?	i	i	?	i
CN1CCN(C(=O)c2ccc(NS(=O)(=O)c3cccc([N+](=O)[O-])c3)cc2)CC1	i	i	i	nt	i	i
Cc1cccc(N2CCN(C(=O)CCCCCn3c(=S)[nH]c4ccc(N5CCOCC5)cc4c3=O)CC2)c1C	i	6.51µM	i	i	16.4µM	i
CSc1ccccc1C(=O)OCC(=O)Nc1ccc(N2CCOCC2)cc1	i	?	i	i	?	i
COc1ccc(-c2c(C#Cc3ccc(N(C)C)cc3)c3ccccc3n2C)cc1	i	?	i	i	23µM	i
CNc1ncnc2c1ncn2[C@H]1CN(C2CCCC2)C[C@@H](CO)O1	i	i	i	i	1.6µM	i
COc1ccc(Br)cc1CNC(=O)c1cc2ccccn2n1	nt	?	nt	i	16.4µM	i
CCOC(=O)c1c(CSc2ccccc2)n(C)c2cc(Br)c(O)c(CN(C)C)c12	i	15µM	-86	nt	21µM	i
COc1ccc(Cn2nnnc2C(c2cc3cccc(C)c3[nH]c2=O)N2CCOCC2)cc1 (stereo unspecified)	i	i	i	i	i	i
CC1=C(C(=O)N2CCCCCC2)CC(CC(=O)NC2CCCCC2)C(=O)N1CCC1=CCCCC1 (stereo unspecified)	i	?	i	i	13µM	i
COc1ccccc1N1CCN(CCCNC(=O)Cn2ncc3c([nH]c4ccccc43)c2=O)CC1	-108	21µM	i	i	?	i
COc1cc(-c2nnc(SCC(=O)NCc3ccccc3Cl)o2)cc(OC)c1OC	nt	?	nt	i	?	i
Cc1ccc(-c2cnc3cc(C)nn3c2)cc1	i	?	i	nt	i	i
CC(C)c1ccccc1OCCCCCN1CCOCC1	-54	i	i	nt	i	i
CCN(CC)C(=O)[C@H]1CC(CC(=O)NC/C=C(\C)CCC=C(C)C)C(=O)N2CCc3c([nH]c4ccccc34)[C@]12C (stereo partly specified)	i	?	?	i	23µM	i
OC(CN1CCOCC1)Cn1c2c(c3ccccc31)CCCC2 (stereo unspecified)	i	i	i	i	i	i
COc1ccc(Cn2ccc3nc(C)c(C(=O)NCc4ccc(OC)cc4OC)cc3c2=O)cc1	nt	i	nt	i	i	i
Cn1c(Cn2nnc3ccccc32)nnc1SCC(N)=O	i	i	i	i	i	i
CCCN1C(C(=O)c2ccccc2)=C(OC(=O)c2ccc(F)cc2)c2ccccc2S1(=O)=O	nt	4.6µM	nt	i	5.2µM	i
O=C(Nc1cc(S(=O)(=O)N2CCCCCC2)ccc1OCC(F)(F)F)c1cnccn1	i	?	i	i	?	i
COc1cc(NS(=O)(=O)c2ccc(NC(=S)NC(=O)c3sc4cc(F)ccc4c3Cl)cc2)nc(OC)n1	i	i	-50	i	i	i
CC1C/C(=C\c2cccnc2)C(=O)/C(=C/c2cccnc2)C1 (stereo unspecified)	?	0.73µM	-101	i	0.82µM	i
O=C(NCc1ccc2c(c1)CCN2C(=O)c1ccccc1)c1ccco1	nt	?	nt	i	?	i
SMILES	D3 antag	DT40 TDP1 no CPT	IL1B secr inh	ClpP mod	DT40 TDP1 CPT	DRD3 agonist
CCn1ccnc1CNCc1cn(-c2cc(C)ccc2C)nc1-c1ccccc1	i	?	i	i	?	i
CCn1ncc(CN2CCN(Cc3cccc(OC)c3)C(CCO)C2)c1C (stereo unspecified)	i	i	i	nt	i	i
O=c1sc2ccccc2n1Cc1ccccc1	i	i	i	nt	i	i
CCC(C(=O)OCC(=O)N1CCN(c2ccc(OC)cc2)CC1)c1ccccc1 (stereo unspecified)	i	?	i	i	?	i
COC(C/C=C/C(=O)COCc1ccccc1)OC	i	?	-87	i	15µM	i
CCCCNc1c(-c2ccc(OC)c(Sc3ccc(OC)cc3)c2)nc2ccccn12	i	9.2µM	-104	i	4.1µM	i
O=C(Nc1ccccc1C(=O)O)c1cccc(S(=O)(=O)N2CCCC2)c1	nt	i	nt	i	i	i
O=C(CCc1nc2ccccc2c(=O)[nH]1)Nc1nnc(SCc2ccccc2F)s1	i	16µM	i	i	13µM	i
O=C(NCCc1csc(-c2ccc(C(F)(F)F)cc2)n1)c1ccccc1Cl	nt	?	nt	i	?	i
CC1(C(=O)Nc2cnc3ccccc3c2)CCN1C(=O)C/C=C/c1ccccc1 (stereo unspecified)	i	6.51µM	i	i	3.26µM	i
CCOC(=O)Nc1ccc2c(c1)N(C(=O)CCN(CC)CC)c1ccccc1S2=O (stereo unspecified)	i	3.7µM	-100	i	2.6µM	i
CC(C)CC(=O)Nc1ccc(-c2cn3ccsc3n2)cc1	i	?	i	i	?	i
COc1cc(C(=O)ON=C2C=C(C)C(=O)C(C)=C2)cc(OC)c1OC	i	16.4µM	i	i	14.6µM	i
O=C1NC(N2CCOCC2)=N/C1=C/c1ccc2c(c1)OCO2	i	?	i	i	i	i
CCc1[nH]c(C(=O)O)c(C)c1C(=O)OC	i	i	i	i	i	i
C[C@H](CO)N1C[C@H](C)[C@@H](CN(C)S(=O)(=O)c2ccccc2)Oc2ccc(NC(=O)NC3CCCCC3)cc2C1=O	i	21µM	i	i	?	i
CCOc1ccccc1N1CCN(C(=O)c2ccccc2)CC1	i	i	i	i	i	i
O=C(Cc1ccc(Br)cc1)Nc1cccc(-c2cn3c(n2)SCC3)c1	i	?	-76	i	?	i
Cc1c(C(=O)Nc2ccc3c(c2)CCC3)cccc1[N+](=O)[O-]	i	?	i	i	i	i
NC(=O)c1ccccc1NC(=O)/C=C/c1ccccc1	i	21µM	i	i	?	i
Cc1ccc(C)c(NS(=O)(=O)c2cc3c4c(c2)CC(=O)N4CCC3)c1	i	i	i	i	?	i
Cn1cc(Br)c(-c2cccc(N3C(=O)CCCC3=O)c2)n1	i	i	i	i	i	i
c1nc(C2CCCCC2)cc2cc3c(cc12)OCO3	i	21µM	i	i	?	i
O=C(NC(=S)Nc1ccccc1N1CCCC1)c1cccs1	i	15µM	i	i	16µM	i
CCOC(=O)c1c(-c2ccc(F)cc2)csc1NC(=O)C1CCCO1 (stereo unspecified)	i	?	i	nt	i	i
SMILES	D3 antag	DT40 TDP1 no CPT	IL1B secr inh	ClpP mod	DT40 TDP1 CPT	DRD3 agonist
CCN(C(=O)CCc1nc(-c2ccccc2F)no1)c1cc(OC)ccc1OC	i	?	i	i	23µM	i
CCCc1nnc(NC(=O)C(=O)NCCN(CC)CC)s1	i	i	i	i	i	i
COc1ccccc1N1CCN(S(=O)(=O)c2c(C)sc3ncn(CC(=O)N(C)c4ccc(Cl)cc4)c(=O)c23)CC1	nt	16.4µM	nt	i	18.4µM	i
Cc1cccc(Cn2c(C(C)O)nc3ccccc32)c1 (stereo unspecified)	i	i	i	i	i	i
Cc1occc1C(=O)N/N=C/c1c[nH]c2ccccc12	i	i	i	i	i	i
CCOC(=O)CCS(=O)(=O)c1nc(-c2ccccc2)cc(C(F)(F)F)n1	-51	0.65µM	-99	i	0.41µM	i
COc1ccc(-n2nc(C(=O)NCCc3ccc(Cl)cc3)c3c4ccccc4n(C)c3c2=O)cc1	nt	10µM	nt	?	8.2µM	i
